# aSyn 5UTR act: Activators working through SNCA 5'UTR binding (MLPCN); alpha-synuclein 5'UTR reporter, activators screen; activity score, % (tested at 7.5 µM), hits read low; 300,000 compounds, 7.1% hits; AID 1814; in the data active = activity score below about -60%
# Hits are given with their value; 0 = inactive. These entries were drawn from the full list.
SMILES,aSyn 5UTR act
CCOC(=O)Cc1csc(NC(=O)/C=C/c2ccccc2Cl)n1,-136
CS(=O)(=O)N1CCc2cc(C(=O)Nc3ccc(Cl)cc3)ccc21,-138
CCOC(=O)c1cccc(NC(=O)c2ccc(NC(=O)c3ccco3)cc2)c1,-67
O=C(NC1CCCCC1)C(=S)NC1CCCCC1,-106.3
CCCCOc1ccc(C2CCC(C(C)=O)C(C)C2)cc1 (stereo unspecified),-169.3
CC1(C)Nc2ccccc2C(=O)N1c1ccc(Br)cc1,-84.0
COc1ccc(/C=C2\SC(=S)N(CCCC(=O)NNC(=O)c3ccccc3O)C2=O)cc1,0
CCOC(=O)N1CCN(S(=O)(=O)c2ccc(C(=O)NNc3nc4ccc(Cl)cc4s3)cc2)CC1,0
NC(=O)C1CCCN(C(=S)Nc2cccc3ccccc23)C1 (stereo unspecified),-90.5
CCN(CC)c1cc(C)c2cc(NC(=O)c3ccccc3OC)ccc2n1,-75
COc1cc(C=C2C(=O)OC(C)(C)OC2=O)ccc1OCC(=O)Nc1ccccc1,-123
COc1ccc(/C(C)=N/NC(=O)c2ccccc2N)cc1,-92.0
CCOC(=O)C1=C(N)n2c(s/c(=C\c3ccco3)c2=O)=C(C(=O)OCC)C1c1ccco1 (stereo unspecified),-78
Cn1cccc1C(=O)OCC(=O)Nc1ccc2c(c1)CCC2,-137.8
O=C(COC(=O)c1ccc2[nH]c3c(c2c1)CCCC3)Nc1ccccc1,-64
Cc1ccc(NC(=O)c2ccc(C(C)(C)C)cc2)cc1[N+](=O)[O-],-159
CCOC(=O)C1(Cc2ccccc2Cl)CCN(C(=O)CN2CCOC2=O)CC1,-145
CC(=O)c1ccc(OCc2cc(C(=O)N3CCC(Oc4ccccc4C)CC3)no2)cc1,-182
CC(=O)Nc1ccc(NC(=O)Nc2ccccc2)cc1,-70
CCOc1cc(-c2ccccc2)nc(N)n1,-112.4
CCc1ccc(O)c(N=Cc2cccc(C)c2O)c1,-131.1
COc1ccc(-c2cc(C(=O)Nc3ccc(C)c(C)c3)no2)cc1,-124
O=C(CSc1ccsc1[N+](=O)[O-])NCc1ccccc1,-104
O=C(N/N=C/c1ccc2cccnc2c1)c1nc2ccccc2c(=O)[nH]1,-83
N/C(=N\OC(=O)c1ccco1)c1ccc(Cl)cc1,-210.3
SMILES,aSyn 5UTR act
CCOC(=O)CNC(=O)c1sc(NC(=O)c2cccc(F)c2)nc1C,-98
COc1cccc2cc(C(=O)c3ccccc3)oc12,-132
COc1ccc(C2=NNC(c3cc(Cl)cc4c3OCOC4)C2)c(O)c1 (stereo unspecified),-73.2
CCCOc1ccc(N2C(=O)CC(SCCN)C2=O)cc1 (stereo unspecified),-71.0
O=C(OCC(=O)c1c[nH]c2ccccc12)C1=COCCO1,-143
CCSc1nnc(NC(=O)c2cccs2)s1,-138
O=C1N=C(N2CCCCC2)SC1=C1CCCC1,-81
C#CCOCCOCCOCCNc1nc(N2CCN(C(=O)CCCCCCCCCCNC(=O)[C@H](CCCCN)n3cc(CCCC(=O)O)nn3)CC2)nc(N2CCN(C(=O)CCCCCCCCCCNC(=O)[C@H](CCCN=C(N)N)n3cc(C[C@@H](C)CC)nn3)CC2)n1,-132
Cc1cc(C)c(NC(=O)Nc2ccc3c(c2)OCO3)c(C)c1,-70.7
CSc1ccccc1NC(=O)COc1ccc(Cl)cc1C,-63
COc1ccc(-c2csc(=NCCO)n2-c2ccccc2)cc1,-99
COc1cccc(COc2cc3ccccc3nc2C)c1,-96
CCOC(=O)c1c(C)[nH]c(C(=O)OCC(=O)c2ccccc2)c1C,-99.0
Nc1ccc(C#Cc2c(-c3ccsc3)oc3ccc(N4CCOCC4)cc23)cc1,-168
COc1ccc(OC)c(C(=O)Cn2nnc(-c3ccc(N4CCOCC4)cc3)n2)c1,-135.0
COc1ccc(CN(C(=O)c2cc3ccccc3oc2=O)C2CCCCC2)cc1OC,-65
Cc1cc(OCc2ccc(C(=O)n3cccn3)o2)ccc1Cl,-62
CCC1CCc2sc(C(=O)NCc3ccccn3)cc2C1 (stereo unspecified),-92
CC1CCCC(C)N1C(=O)CSc1nc2ccccc2s1 (stereo unspecified),-99
CCc1ccc(/C=C2/C(=O)N(C)C(=S)N2CC(=O)OC)s1,-81
CC(=O)Nc1ccccc1NC(=O)C/C(C)=N/NC(=O)c1ccccn1,-114
COc1ccc(NC(=S)Nc2cc(C)ccn2)c(OC)c1,-243.3
COc1ccc(-c2csc(-c3ccccc3)n2)c(OC)c1,-202.0
COc1cc(/C=C/C(=O)c2cccc([N+](=O)[O-])c2)cc(OC)c1OC,-62
O=C(CC(SCCO)c1ccc2c(c1)OCO2)c1ccco1 (stereo unspecified),-98
SMILES,aSyn 5UTR act
OCCN1CCN(CCCN2c3ccccc3Sc3ccc(C(F)(F)F)cc32)CC1,-65
Cc1nc(S(=O)(=O)N2CCOCC2)c(C#N)c(C)c1Cl,-99.8
O=C(c1cccs1)N1CCN(c2nc3ccccc3s2)CC1,-66
N/C(=N\OC(=O)c1cccs1)c1cccnc1,-91.9
O=C(COC(=O)c1ccc2c(c1Cl)C(=O)c1ccccc1C2=O)NC1CC1,-66
O=C(NCc1ccco1)/C(=C/c1ccc(C(F)(F)F)cc1)c1nc2ccccc2[nH]1,-94
Cc1nn(-c2ccccc2)c(N)c1N=Nc1ccc(Cl)cc1,-175
Nc1nc(Cl)nc2c1ncn2[C@H]1C[C@H](O)[C@@H](CO)O1,0
Cc1ccc(Nc2nc(N)nc(CSc3ncccn3)n2)cc1,-132
O=C(COc1ccccc1)Nc1cccc(-c2cn3cccnc3n2)c1,-84
O=C(Cc1ccccc1[N+](=O)[O-])Nc1ccc2c(c1)OCCO2,-100
COc1ccc(OCc2cc(C(=O)N3CCCC(CO)C3)no2)c2ccccc12 (stereo unspecified),-102.3
Cc1ccc(Cn2ncn(-c3ccccc3)c2=O)cc1,-73.8
CC(C)CC1NC(=O)N(CC(=O)c2ccc3c(c2)OCCO3)C1=O (stereo unspecified),-115
Cc1cccc(NC(=O)c2ccc(Cl)c(S(=O)(=O)N3CCCCC3)c2)n1,-79.3
CCc1ccc(-c2cc(-c3n[nH]c(=S)n3CC)c3ccccc3n2)cc1,-68.5
CC(/C=C1\SC(=O)N(CCCC(=O)O)C1=O)=C\c1ccccc1,0
O=C1Nc2cc(C(=O)NCCCN3CCCC3)ccc2S/C1=C/c1ccccc1F,-106.0
c1ccc(-n2ncc3c2ncn2nc(-c4ccco4)nc32)cc1,-131
CN(C)CCCn1cnc2c(c1=N)C(c1ccccc1)c1ccc3ccccc3c1O2 (stereo unspecified),0
Clc1ccc(CSc2ccc(-c3ccccn3)nn2)cc1,-131.7
CCN(CC)c1ccc(NC(=O)c2cc(Cl)ccc2OC)cc1,-62.9
COCCSc1nnc(NC(=O)C2CCCCC2)s1,-63
O=C(CCN1C(=O)/C(=C/c2ccccc2F)SC1=S)NC1C=CS(=O)(=O)C1 (stereo unspecified),-62.2
CCCC(=O)N=C1SC2CS(=O)(=O)CC2N1c1ccc(-c2nc3ccc(C)cc3s2)cc1 (stereo unspecified),-132
SMILES,aSyn 5UTR act
Cc1ccc2nc(NC(=O)[C@H](C)N3C(=O)C4CC=CCC4C3=O)sc2c1 (stereo partly specified),0
CCCCc1nc2cc(C(=O)N3CCCC(COC)C3)ccc2o1 (stereo unspecified),-86
Cc1c(C(C)(C)C)sc(=NC(=O)c2ccccc2O)n1C,-125
C=CCNC(=S)NC(=O)c1oc2ccccc2c1C,-155
O=C(CSc1nc2ccccc2s1)Nc1ccc2c(c1)oc1ccccc12,-80
O=[N+]([O-])c1ccc(-c2cn3c(n2)CCC3)cc1,-128.5
O=C(NC1CCCCC1)c1cc(-c2ccco2)on1,-128
CC1CC1c1ccc(/C=C(\C#N)C(=O)Nc2ccc(Cl)cc2)o1 (stereo unspecified),-328
Cc1ccc(C)n1-c1ccc(C(=O)Nc2ccccc2F)cc1,-157
Fc1cccc(Cl)c1/C=N/Nc1ccccn1,-235
CC1=C([N+](=O)[O-])C(c2ccccc2)C2=C(N1)c1ccccc1C2=O (stereo unspecified),0
CC(C)(C)OC(=O)N/N=C\C=C\c1ccc2c(c1)OCO2,-197
O=C(Nc1nc(-c2nc3ccccc3s2)cs1)c1ccc(S(=O)(=O)N2CCOCC2)cc1,-75.2
O=C(N/N=C/c1ccncc1)c1ccccn1,-90
Cc1ccc(Nc2nc(CSc3nnc(-c4ccccc4C)n3C)cs2)cc1,-93
O=C(CSC1=NCCS1)Nc1nc2ccccc2s1,-154
O=C(O)CC(=O)Nc1ccc(Oc2ccc(C(F)(F)F)cn2)c(Cl)c1,0
Cc1ccc2c(c1)Cc1nc3ccccc3nc1-2,0
O=Nc1ccc(O)c2ncccc12,-236
CC(C)OC(=O)CSc1nc2cc3c(cc2cc1C#N)OCO3,-149
COc1ccc(NC(=O)c2nc(S(=O)(=O)Cc3cccc(C)c3)ncc2Cl)c(OC)c1,0
CCOC(=O)N1CCC(Nc2nc3ccccc3nc2NS(=O)(=O)c2ccc(Cl)cc2)CC1,-88
O=C(CC(Nc1ccccc1)c1ccc(F)cc1)c1ccccc1 (stereo unspecified),-75
CN(C)c1ccc(/C=C2\CCCc3c2nc2ccccc2c3C(=O)O)cc1,-121
Cc1nn(C)c(C)c1S(=O)(=O)N1CCC(C(=O)Nc2ccc3c(c2)OCCO3)CC1,-111

# Assay outcomes: PubChem, Broad Institute
